# From PubChem BioAssay (NCI)
# Compounds without any hit were thinned out: in the full panel of roughly 83,000, 20% have a hit.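 Method: cells in 96-well plates; compound added at one concentration; 48 h incubation; percent growth measured; values under 10 scored active.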 Values without a mark were called inactive. Active and inactive are the calls of the source.
# Experiments:
# Experiment in all cases: NCI-60 one-dose screen, 48 h (100 = growth as untreated, 0 = no growth, -100 = all killed)
# Conditions in all cases: 10 µM
# NCI-H23 lung = tested on: NCI-H23 lung
# NCI-H226 lung = tested on: NCI-H226 lung
# HOP-62 NSCLC = tested on: HOP-62 NSCLC
# NCI-H460 lung = tested on: NCI-H460 lung
# HOP-92 NSCLC = tested on: HOP-92 NSCLC
# NCI-H522 lung = tested on: NCI-H522 lung
# A549/ATCC NSCLC = tested on: A549/ATCC NSCLC
# 786-0 renal = tested on: 786-0 renal
# COLO 205 colon = tested on: COLO 205 colon
SMILES,growth (NCI-H23 lung),growth (NCI-H226 lung),growth (HOP-62 NSCLC),growth (NCI-H460 lung),growth (HOP-92 NSCLC),growth (NCI-H522 lung),growth (A549/ATCC NSCLC),growth (786-0 renal),growth (COLO 205 colon)
CCOC(=O)c1cc(C(=O)c2cc(OC)c(OC)c(OC)c2)n2ccc(-c3cc[n+](CC(=O)c4cc(OC)c(OC)c(OC)c4)cc3)cc12,63.6%,90.8%,94.8%,-10.3% (active),46.2%,-21.5% (active),31.3%,-82.3% (active),43.7%
CNC(=O)c1cn(C2CC2)c2cc(N3CCN(C(=O)c4cc(OC)c(OC)c(OC)c4)CC3)c(F)cc2c1=O,93.7%,93%,90.8%,106%,92.3%,90%,94.6%,93.4%,105%
O=C(O)c1cn(C2CC2)c2cc(N3CCN(C(=O)c4cc(-c5ccc(Cl)cc5)nc5ccccc45)CC3)c(F)cc2c1=O,82.2%,92.3%,82.1%,96.1%,90.1%,86.4%,94.4%,88.3%,110%
C=CCSC(CC)(CC)C(=O)NC,99.4%,97.8%,102%,103%,106%,86.5%,94.9%,104%,120%
OCCn1cccn1,93.1%,99.9%,104%,102%,101%,101%,111%,109%,125%
CCN(CC)CCOc1ccc2c(c1O)C(=O)c1ccccc1C2=O,82.4%,86.2%,73.3%,84.5%,75.3%,82.6%,78.6%,80.1%,46.6%
O=C(O)c1cc([N+](=O)[O-])ccc1Oc1ccccc1,101%,98.6%,101%,105%,65.8%,97.1%,99.7%,104%,104%
COc1cc(C2CC(c3ccccc3)=NN2C(C)=O)cc(OC)c1OC (configuration not stated),64.1%,82.1%,68.2%,15.5%,76.1%,7.46% (active),54.7%,62.2%,35.3%
COc1ccc(-c2onc(N)c2-c2cc(OC)c3c(c2)OCO3)cc1,44%,77%,29.4%,14.9%,63.9%,9.81% (active),32.2%,47.2%,12.4%
COc1ccc(-c2cc(-c3ccc(Cl)cc3)nc(SCCCC(=O)NO)n2)cc1OC,-8.91% (active),-5.3% (active),2.14% (active),-17.7% (active),-0.324% (active),-5.35% (active),8.3% (active),4.57% (active),6.86% (active)
CCCCN(CCCC)C(=O)[C@H](CC)[C@@H]1CC[C@@H](C)[C@@H]([C@H](C)[C@@H](O)[C@@H](C)C(=O)[C@H](CC)C2O[C@]3(C=C[C@@H](O)[C@]4(CC[C@@](C)([C@H]5CC[C@](O)(CC)[C@H](C)O5)O4)O3)[C@H](C)C[C@@H]2C)O1 (some centres not stated),-11.8% (active),-2.42% (active),7.81% (active),-4.44% (active),-25.6% (active),-18.4% (active),9.11% (active),17.4%,-77.6% (active)
OC(CCN1CCCC1)(c1ccccc1)C1CCCCC1 (configuration not stated),103%,94.3%,120%,110%,115%,102%,104%,100%,117%
O=C1/C(=C/c2ccc3c(c2)OCO3)SC(=S)N1C1c2ccccc2Oc2ccccc21,89.8%,97.9%,98.3%,107%,90.7%,95.8%,109%,97.6%,99.7%
NNC(=O)Oc1c(Cl)cc(Cl)cc1[N+](=O)[O-],97.8%,106%,94.6%,110%,115%,96.9%,96.9%,105%,110%
COc1ccc(-c2cc(-c3ccc(OC)c(OC)c3)nc(SCCCC(=O)NO)n2)cc1,-26.8% (active),-15.3% (active),-13.3% (active),-4.97% (active),-28.6% (active),2.7% (active),-0.0794% (active),-20.8% (active),-12.4% (active)
N#Cc1c(-c2ccc(Cl)cc2)csc1NC(=O)Nc1ccc(Cl)c(C(F)(F)F)c1,15.8%,8.81% (active),14.5%,2.11% (active),-9.88% (active),-12.8% (active),18.3%,35.9%,-30.4% (active)
CN1CCN(CCCn2c(=O)c3sc4ncccc4c3n3nnc(-c4ccccc4)c23)CC1,77.3%,108%,21.7%,-77.1% (active),48.9%,-83.9% (active),12%,5.36% (active),-96.5% (active)
COc1cccc(C2C(C#N)=C(N)Oc3cc(N)ccc32)c1 (configuration not stated),37.8%,70%,45.4%,11.9%,36.9%,-0.592% (active),20.2%,53.9%,18.1%
Cc1ccc(NCCN(C)CC(C)O)c2c(=O)c3ccccc3sc12 (configuration not stated),57.4%,66.1%,48%,15.6%,32.4%,44.4%,21.6%,40.5%,-43.3% (active)
O=C1C=C(Nc2cccc(Br)c2)c2ccccc2C1=O,41.1%,91.3%,41.9%,12.7%,39.1%,27.3%,16.7%,60.2%,104%
C=CCN(CC=C)C(=O)[C@H](CC)[C@@H]1CC[C@@H](C)[C@@H]([C@H](C)[C@@H](O)[C@@H](C)C(=O)[C@H](CC)C2O[C@]3(C=C[C@@H](O)[C@]4(CC[C@@](C)([C@H]5CC[C@](O)(CC)[C@H](C)O5)O4)O3)[C@H](C)C[C@@H]2C)O1 (some centres not stated),6.23% (active),-0.687% (active),12%,3.23% (active),-23.9% (active),-2.7% (active),11.5%,20%,-62.4% (active)
CCn1c(SC/C(=N/O)c2ccccc2)nnc1-c1ccccc1,103%,108%,111%,102%,62.5%,112%,101%,105%,115%
CC[C@@H](C(=O)[C@@H](C)[C@@H](O)[C@H](C)[C@@H]1O[C@@H]([C@@H](CC)C(=O)O)CC[C@@H]1C)C1O[C@]2(C=CC(=O)[C@]3(CC[C@@](C)([C@H]4CC[C@](O)(CC)[C@H](C)O4)O3)O2)[C@H](C)C[C@@H]1C (some centres not stated),30.5%,28.3%,41.9%,23.8%,73.5%,24.6%,28.3%,24.7%,10.1%
CN1CCN(CCC(=O)Nc2cccc(-n3cc(-c4ccncc4)c(-c4ccc(Cl)c(O)c4)n3)c2)CC1,46.4%,66.6%,53.7%,13.4%,27.9%,16.9%,30.2%,32.2%,12.8%
CCNCC(=O)Nc1ccc(C(=O)OCC)cc1,99.9%,109%,90.5%,99.5%,113%,88.7%,103%,89.6%,108%
COc1cc(-c2csc(NC(=O)Nc3ccc(Cl)c(C(F)(F)F)c3)n2)cc(OC)c1OC,1.27% (active),-6.43% (active),-23.8% (active),2.24% (active),-35.4% (active),-25.4% (active),0.191% (active),-12.4% (active),-58.1% (active)
O=C1CSC(=S)N1/N=C/c1ccc(Cl)s1,90.3%,106%,95.4%,107%,110%,96.2%,103%,102%,107%
Cc1c(Cl)cccc1NC(=O)CCCl,105%,95.3%,86.9%,102%,103%,91%,92.8%,103%,107%
